Reference: PubChem BioAssay (NCATS)
Results filed as inconclusive are left out. Where a call stands in place of a potency, no number is given. Calls of active or inactive are those of the source. Calls follow the shape of the dose curve; as a rule, active = well fitted curve in the direction sought with a large enough effect; inconclusive = small, poorly fitted or top-dose-only effect, or another doubt; inactive = no such curve, though single readings can be large; an effect the other way counts as inactive or inconclusive. Where a SMILES comes first, the peptide text is derived from it. Bridges are numbered along the chain shown (N, C = ends). [ ]: non-standard residue; d: D form. NMeY = CN[CH](Cc1ccc(O)cc1)C(=O)O

What was measured:
[1] = biological target: Calcium and integrin-binding protein 1 (Homo sapiens) (UniProt Q99828); experiment: Primary qHTS for Identification of Calcium Integrin Binding Protein 1 (CIB1) Competitor (AID 1508620); conditions: CIB1-GST / FITC-alphaIIb peptide fluorescence polarization; series mostly up to 114 µM;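 also: GST tagged CIB1 binding a fluorescein labelled alphaIIb integrin peptide tracer; top concentration of the series differs between compounds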
Calcium and integrin-binding protein 1 (Homo sapiens), sequence (Q99828 whole entry, looked up): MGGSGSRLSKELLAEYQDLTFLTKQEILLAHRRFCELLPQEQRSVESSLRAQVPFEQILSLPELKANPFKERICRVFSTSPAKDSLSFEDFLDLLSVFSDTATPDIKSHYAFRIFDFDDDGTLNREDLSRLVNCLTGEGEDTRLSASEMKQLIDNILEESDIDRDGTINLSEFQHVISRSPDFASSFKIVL
Outline: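 Fluorescence polarization competition: CIB1-GST (1 uM final) preincubated with compound 15 min at room temperature, then FITC-labeled alphaIIb peptide (100 nM final) added for another 15 min. Polarization read at Ex 480/Em 540.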

[2] = Primary qHTS for inhibitors of nuclear receptor binding SET domain protein 2 (NSD2) in an isogenic RCH-ACV NSD2 p.E1099K mutant (9B) (AID 1645876); conditions: RCH-ACV NSD2 E1099K (9B) viability, CellTiter-Glo, 72 h; series mostly up to 44.9 µM; also: nearly all actives have a fitted effect of over 70% in size; also: potency is read from the fitted curve at half-maximal effect
[3] = Primary qHTS for inhibitors of nuclear receptor binding SET domain protein 2 (NSD2) in an RCH-ACV wild type WT cells (2C) (AID 1645877); conditions: RCH-ACV (leukaemia line) NSD2 WT (2C) viability, CellTiter-Glo, 72 h; series mostly up to 44.9 µM; also: nearly all actives have a fitted effect of over 70% in size; also: potency is read from the fitted curve at half-maximal effect

CC(=O)c1ccc(O[C@@H]2O[C@H](CO)[C@@H](O)[C@H](O)[C@H]2O)cc1
Potency [1]: inactive | Potency [2]: inactive | Potency [3]: inactive

O=C(/C=C\n1cnc(-c2cc(C(F)(F)F)cc(C(F)(F)F)c2)n1)N1CC(F)(F)C1
Potency [1]: inactive | Potency [2]: 934 nM (active) | Potency [3]: 833 nM (active)

C/C(=C\CCC(C)CCO)C(=O)OC1(C)CCC2C(C(=O)O)=COC(OC3OC(CO)C(O)C(O)C3O)C21 (stereo not given)
Potency [1]: inactive | Potency [2]: inactive | Potency [3]: inactive

COc1cc2c(cc1OC)CC(=O)N(CCCNC[C@H]1Cc3cc(OC)c(OC)cc31)CC2
Potency [1]: inactive | Potency [2]: inactive | Potency [3]: inactive

C=C1C(=O)O[C@H]2C1[C@H](OC(=O)/C(=C/CO)COC(=O)/C(C)=C/CO)CC(=C)[C@@H]1CC(=O)[C@@H](C)[C@@H]12 (stereo not given in full)
Potency [1]: inactive | Potency [2]: 3550 nM (active) | Potency [3]: 1780 nM (active)

Nc1nc2c(ncn2[C@@H]2O[C@@H]3COP(=O)(O)O[C@H]3[C@H]2O)c(=O)[nH]1
Potency [1]: inactive | Potency [2]: inactive | Potency [3]: inactive

CC(=O)O[C@@H]1C[C@H](O)[C@@]23CO[C@H](O)[C@]1(C)C2C[C@@H](O)[C@]1(C)C3C(=O)[C@H](OC(C)=O)[C@@]2(C)[C@H](c3ccoc3)C[C@H]3O[C@]321 (stereo not given in full)
Potency [1]: inactive | Potency [2]: 34.2 nM (active) | Potency [3]: 21.6 nM (active)

OC[C@H]1O[C@@H](Oc2cc(O)c3c(c2)O[C@@H](c2ccc(O)cc2)[C@H](O)C3)[C@H](O)[C@@H](O)[C@@H]1O
Potency [1]: inactive | Potency [2]: inactive | Potency [3]: inactive

CC1=CC(=O)[C@H]2C(C)(C)CCC[C@]2(C)[C@@]1(O)CO
Potency [1]: inactive | Potency [2]: inactive | Potency [3]: inactive

C[C@@H]1O[C@@H](O[C@@H]2[C@@H](O)[C@H](O[C@H]3[C@H](O[C@H]4CC[C@@]5(C)C(CC[C@]6(C)C5CC=C5[C@@H]7CC(C)(C)CC[C@]7(C(=O)O[C@@H]7O[C@H](CO)[C@@H](O)[C@H](O)[C@H]7O[C@@H]7O[C@@H](C)[C@H](O[C@@H]8O[C@@H](C)[C@H](O)[C@@H](O)[C@H]8O)[C@@H](O)[C@H]7O)CC[C@]56C)[C@@]4(C)CO)O[C@H](C(=O)O)[C@@H](O)[C@@H]3O)O[C@H](CO)[C@H]2O)[C@H](O)[C@H](O)[C@H]1O (stereo not given in full)
activity change, negative = inhibition [1]: 4.5% [at 12.4 µM] (inactive) | activity change, negative = viability loss [2]: -0.268% [at 9.23 µM] (inactive) | activity change, negative = cell killing [3]: -3.64% [at 9.23 µM] (inactive)

O=C1NC2CCc3nc4ccccc4c(=O)n3C2=Nc2ccccc21 (stereo not given)
Potency [1]: inactive | Potency [2]: inactive | Potency [3]: inactive

Cc1c(NC(=O)c2cc(C(N)=O)nc3cc(F)ccc23)c(C(F)(F)F)nn1Cc1ccc(C#N)cc1
Potency [1]: inactive | Potency [2]: inactive | Potency [3]: inactive

CC1C(OC(=O)c2ccccc2)C(O)C2C(C(=O)O)=COC(OC3OC(CO)C(O)C(O)C3O)C12 (stereo not given)
Potency [1]: inactive | Potency [2]: inactive | Potency [3]: inactive

O=C(/C=C\c1ccc(O)cc1)N[C@@H](Cc1ccc(O)cc1)C(=O)O
Potency [1]: inactive | Potency [2]: inactive | Potency [3]: inactive

CC1(C)CC[C@]2(C(=O)O)[C@H](O)C[C@]3(C)C(=CCC4[C@@]5(C)CC[C@H](O[C@@H]6O[C@H](CO[C@@H]7OC[C@H](O)[C@H](O)[C@H]7O[C@@H]7OC[C@@H](O)[C@H](O)[C@H]7O)[C@@H](O)[C@H](O)[C@H]6O[C@@H]6O[C@H](CO)[C@@H](O)[C@H](O)[C@H]6O)C(C)(C)C5CC[C@]43C)[C@@H]2C1 (stereo not given in full)
Potency [1]: inactive | activity change, negative = viability loss [2]: -4.67% [at 9.23 µM] (inactive) | activity change, negative = cell killing [3]: -6.47% [at 9.23 µM] (inactive)

C=C1CCC2C(C)(C(=O)O)CCCC2(C)C1CC/C(=C\CO)CO (stereo not given)
Potency [1]: inactive | Potency [2]: inactive | Potency [3]: inactive

COc1ccc(/C=C\C(=O)O)c(O[C@@H]2O[C@H](CO)[C@@H](O)[C@H](O)[C@H]2O)c1
Potency [1]: inactive | Potency [2]: inactive | Potency [3]: inactive

C=C1C(=O)O[C@@H]2[C@H]1CCC(C)=C1CCC(=O)O[C@]12C
Potency [1]: inactive | Potency [2]: 9160 nM (active) | Potency [3]: 4090 nM (active)

CCC(C)C1NC(=O)C2CCCN2C(=O)C(NC(C)=O)C(C)OC(=O)C(Cc2ccc(OC)cc2)N(C)C(=O)C2CCCN2C(=O)C(C(C)C)NC1=O (stereo not given) (Ac-TPIVP[NMeY](Me); ester 1-C; configuration not given here)
Potency [1]: inactive | Potency [2]: inactive | Potency [3]: inactive

CC1(C)CC[C@]2(C(=O)O[C@@H]3O[C@H](CO)[C@@H](O)[C@H](O)[C@H]3O)CC[C@]3(C)C(=CCC4[C@@]5(C)C[C@@H](O)[C@H](O)[C@](C)(C(=O)O)C5CC[C@]43C)C2C1O (stereo not given in full)
Potency [1]: inactive | Potency [2]: inactive | Potency [3]: inactive

CC1C(=O)CC2C3CCC(C(=O)O)C12CC3(C)CO (stereo not given)
Potency [1]: inactive | Potency [2]: inactive | Potency [3]: inactive

CC(=O)N[C@H]1[C@H](O[C@H]2CC[C@@]3(C)C(CC[C@]4(C)C3CC=C3C5CC(C)(C)CC[C@]5(C(=O)O)[C@H](O)C[C@]34C)C2(C)C)O[C@H](CO[C@@H]2OC[C@H](O)[C@H](O)[C@H]2O[C@@H]2OC[C@@H](O)[C@H](O)[C@H]2O)[C@@H](O)[C@@H]1O (stereo not given in full)
Potency [1]: inactive | activity change, negative = viability loss [2]: -10% [at 9.23 µM] (inactive) | activity change, negative = cell killing [3]: 3.06% [at 9.23 µM] (inactive)

CC[C@]1(O)CC2CN(CCc3c([nH]c4ccccc34)[C@@](C(=O)OC)(c3cc4c(cc3OC)N(C=O)[C@H]3[C@@](O)(C(=O)OC)[C@H](OC(C)=O)[C@]5(CC)C=CCN6CC[C@]43[C@@H]65)C2)C1 (stereo not given in full)
Potency [1]: inactive | Potency [2]: 6.4 nM (active) | Potency [3]: 6.4 nM (active)

CC1(C)CC2C(O)c3cocc3CC(C)(O)C2C1 (stereo not given)
Potency [1]: inactive | Potency [2]: inactive | Potency [3]: inactive

NCc1c[nH]c(=S)n1[C@@H]1CCc2c(F)cc(F)cc2C1
Potency [1]: inactive | Potency [2]: inactive | Potency [3]: inactive

C=C1CC23CC1CCC2C12OC(=O)C(C)(CCC1O)C2C3C(=O)O (stereo not given)
Potency [1]: inactive | Potency [2]: inactive | Potency [3]: inactive

CC1(C=O)CC[C@]2(C(=O)O[C@@H]3O[C@H](CO)[C@@H](O)[C@H](O)[C@H]3O)CC[C@]3(C)C(=CCC4[C@@]5(C)C[C@H](O)[C@H](O[C@@H]6OC[C@@H](O)[C@H](O)[C@H]6O)[C@@](C)(CO)C5CC[C@]43C)C2C1 (stereo not given in full)
Potency [1]: inactive | outcome [2]: inactive [at 9.23 µM] | activity change, negative = cell killing [3]: -3.33% [at 9.23 µM] (inactive)

COC1CC(O[C@H]2CC[C@@]3(C)C(=CC[C@]4(O)C3[C@H](OC(C)=O)[C@@H](OC(=O)c3ccccc3)[C@]3(C)[C@@H](C(C)=O)CC[C@@]34O)C2)OC(C)C1OC1CC(OC)C(OC2CC(OC)C(OC3OC(C)C(OC4OC(CO)C(O)C(O)C4O)C(OC)C3O)C(C)O2)C(C)O1 (stereo not given in full)
activity change, negative = inhibition [1]: -4.32% [at 12.4 µM] (inactive) | activity change, negative = viability loss [2]: -11.2% [at 9.23 µM] (inactive) | activity change, negative = cell killing [3]: -8.43% [at 9.23 µM] (inactive)

C/C(=C\CC[C@@H](C)[C@H]1CC(O)[C@@]2(C)C3CC[C@H]4C(C)(C)[C@@H](OC5OCC(O)C(O)C5OC5OC(CO)C(O)C(O)C5O)CC[C@@]45C[C@@]35CC(O)[C@]12C)C(=O)O (stereo not given in full)
Potency [1]: inactive | Potency [2]: inactive | Potency [3]: inactive

C/C=C/C=C/C(=O)N1CC[C@]23c4ccccc4N[C@H]4N(C)c5cccc6c5[C@@]42CCN([C@H]6C2OC2(C)C)[C@H]13 (stereo not given in full)
Potency [1]: inactive | Potency [2]: inactive | Potency [3]: inactive

C[C@@H]1CC[C@@]2(OC1)O[C@H]1C[C@H]3[C@@H]4CC=C5C[C@@H](O)CC[C@]5(C)[C@H]4CC[C@]3(C)[C@H]1[C@@H]2C
Potency [1]: inactive | Potency [2]: inactive | Potency [3]: inactive

C[C@@H]1C[C@@H](O)[C@@]23CO[C@@H](O)[C@@H]2CCC[C@@H]3[C@@]12C[C@@H](c1ccoc1)OC2=O
Potency [1]: inactive | Potency [2]: inactive | Potency [3]: inactive

CC1CCC23COC(=O)C2=CC(O)CC3C1(C)CCC1=CC(O)OC1=O (stereo not given)
Potency [1]: inactive | Potency [2]: inactive | Potency [3]: inactive

COC(=O)c1ccnc(-c2cc(C(=O)NCCc3ccccc3)ccn2)c1
Potency [1]: inactive | Potency [2]: inactive | Potency [3]: inactive

C[C@@H]1O[C@@H](O[C@H]2[C@H](O[C@H]3[C@H](O[C@H]4CC[C@@]5(C)C(CC[C@]6(C)C5CC=C5[C@@H]7CC(C)(C)C[C@@H](O)[C@]7(C)CC[C@]56C)[C@@]4(C)CO)O[C@H](C(=O)O)[C@@H](O)[C@@H]3O)OC[C@H](O)[C@@H]2O)[C@H](O)[C@H](O)[C@H]1O (stereo not given in full)
Potency [1]: inactive | activity change, negative = viability loss [2]: 2.23% [at 9.23 µM] (inactive) | activity change, negative = cell killing [3]: -3.15% [at 9.23 µM] (inactive)

CC(C)C[C@H](CC(=O)NO)C(=O)N[C@H](C(=O)N[C@@H](C)C(=O)NCCN)C(C)(C)C
Potency [1]: inactive | activity change, negative = viability loss [2]: -8.25% [at 9.23 µM] (inactive) | activity change, negative = cell killing [3]: -8.71% [at 9.23 µM] (inactive)

CC1C=CC2CCCCC2C1CCC1CC(O)CC(=O)O1 (stereo not given)
Potency [1]: inactive | Potency [2]: inactive | Potency [3]: inactive

O=C1NC(Cc2c[nH]c3ccccc23)C(=O)NC1Cc1cnc[nH]1 (stereo not given)
Potency [1]: inactive | Potency [2]: inactive | Potency [3]: inactive

CC1(C)CC2C=C(C(=O)O)C3COC(=O)C(O)(CO)C23C1 (stereo not given)
Potency [1]: inactive | Potency [2]: inactive | Potency [3]: inactive

COC(=O)c1ccc(OC(CO)C(O)c2ccc(O)c(OC)c2)c(OC)c1 (stereo not given)
Potency [1]: inactive | Potency [2]: inactive | Potency [3]: inactive

COc1cc2occc2c(O[C@@H]2O[C@H](CO)[C@@H](O)[C@H](O)[C@H]2O)c1CCC(=O)O
Potency [1]: inactive | Potency [2]: inactive | Potency [3]: inactive

CC(=O)CCC1=C(C)C(O[C@@H]2O[C@H](CO)[C@@H](O)[C@H](O)[C@H]2O)C(O)CC1(C)C (stereo not given in full)
Potency [1]: inactive | Potency [2]: inactive | Potency [3]: inactive

CN1c2ccccc2C(=O)N2CCC3c4ccccc4NC3C21 (stereo not given)
Potency [1]: inactive | Potency [2]: 2260 nM (active) | Potency [3]: 2010 nM (active)

CC(=O)O[C@@](C)(C(=O)/C=C/C(C)(C)O)[C@H]1[C@H](O)C[C@@]2(C)[C@@H]3CC=C4[C@@H](C=C(O)C(=O)C4(C)C)[C@]3(C)C(=O)C[C@]12C
Potency [1]: inactive | Potency [2]: 502 nM (active) | Potency [3]: 282 nM (active)

C[C@H]1CC[C@@]2(OC1)O[C@H]1CC3C4CC[C@H]5C[C@@H](O)[C@H](O)C[C@]5(C)C4=CC(=O)[C@]3(C)[C@H]1[C@@H]2C (stereo not given in full)
Potency [1]: inactive | Potency [2]: inactive | Potency [3]: inactive
